Rows were chosen to be rich in hits. Some 1.7% of all compounds tested hit in one or more screens of this group.
CHT allo act: allosteric activators of human choline transporter CHT | 310,000 tested, 0.49% active | CHT-expressing cells, membrane potential dye, choline EC20; hits give high values; LV-AA mutant CHT in HEK293 cells | Q9GZV3 | B-score at 10 µM;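 active = initial fluorescence not abnormally high and integrated response B-score, plate-corrected, over 3 SD above library mean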
Target sequence (Q9GZV3 whole entry, looked up): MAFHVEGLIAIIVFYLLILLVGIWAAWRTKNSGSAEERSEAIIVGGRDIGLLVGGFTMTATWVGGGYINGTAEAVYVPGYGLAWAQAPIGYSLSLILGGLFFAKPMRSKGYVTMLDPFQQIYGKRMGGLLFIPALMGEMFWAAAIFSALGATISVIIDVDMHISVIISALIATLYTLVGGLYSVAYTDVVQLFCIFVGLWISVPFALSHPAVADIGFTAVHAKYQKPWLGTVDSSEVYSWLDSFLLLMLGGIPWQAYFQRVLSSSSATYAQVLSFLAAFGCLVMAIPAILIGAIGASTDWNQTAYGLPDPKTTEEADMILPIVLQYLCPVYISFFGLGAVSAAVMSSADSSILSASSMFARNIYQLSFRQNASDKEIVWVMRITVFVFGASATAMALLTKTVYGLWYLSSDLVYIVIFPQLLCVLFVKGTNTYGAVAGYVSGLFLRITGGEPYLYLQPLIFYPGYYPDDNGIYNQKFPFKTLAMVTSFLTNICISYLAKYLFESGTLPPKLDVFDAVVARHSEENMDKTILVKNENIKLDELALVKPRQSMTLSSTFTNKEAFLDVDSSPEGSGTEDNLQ
beta cell repl: MIN6 beta-cell proliferation induction; MIN6 cells proliferation, ATPlite luminescence, 48 h; cells starved in 0.2% serum; 100% = growth in 10% serum; proliferation, % at 10 µM; 330,000 tested, 0.29% active; AID 2380;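 active = compounds whose signal lies at least 3.5 SD above the mean of all wells on their plate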
CHT inh: human CHT choline transport inhibition; CHT-expressing cells, membrane potential dye, choline response; hits give low values; B-score at 10 µM; 310,000 tested, 0.86% active; AID 488975;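 active = B-score over 3 SD under the library average, and starting fluorescence ratio not unusually high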;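 also: choline stimulus applied at its EC90 after an EC20 pre-addition; B-score computed on integrated fluorescence ratio after choline addition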
H9c2 TAG inh: triacylglycerol accumulation inhibition; H9c2 cells, Nile Red lipid (TAG) fluorescence; cells loaded with 200 µM oleic acid; inhibition, % at 12.5 µM; 230,000 tested, 0.66% active;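 active = pattern-corrected inhibition of lipid staining of at least 50% with the nuclear-stain viability signal not falling by more than 50%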
CHT activ conf: human CHT activation, confirmatory screen; 2,500 tested, 91% active; shares compounds with CHT allo act; activation, % at 10 µM; CHT-expressing cells, membrane potential dye fluorescence (FDSS); % of choline EC20–EC90 response window; HEK293 expressing CHT LV-AA mutant; choline added at its EC20;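 active = primary screen active, with duplicate mean activation above negative control mean plus 3 SD, cut at about 11% in these data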
HEK293 MP dye: activity in parental HEK293 cells lacking CHT; membrane potential dye fluorescence (FDSS); measured after EC20 choline addition; shares compounds with CHT allo act; 2,500 tested, 62% active; ratio readout change at 10 µM, hits read low; AID 623908;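 active = duplicate-averaged ratio beyond 3 SD from buffer wells, up or down, though filed actives are nearly all decreases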
Of the large screens only hits and unclear results are named; the others gave an inactive call (follow-up assays come after a bar, where shown).

COc1ccccc1C(=O)COC(=O)c1cc(S(=O)(=O)N2CCCCC2)ccc1N1CCOCC1	none
CC(C)C(=O)N1CCN(c2ccccc2NC(=O)c2ccc([N+](=O)[O-])o2)CC1	CHT allo act 11.3 (no result: H9c2 TAG inh) | CHT activ conf 38.8 | HEK293 MP dye inactive
NS(=O)(=O)c1ccc(CCNC(=O)c2ccc3ccccc3n2)cc1	none
CCOC(=O)CSc1nc2sc3c(c2c(=O)n1-c1ccc(OCC)cc1)CCN(C)C3	none (no result: H9c2 TAG inh)
COc1ccc(/C=C2\Oc3cc(OCC(N)=O)ccc3C2=O)cc1OC	CHT allo act 6.2 (no result: H9c2 TAG inh) | CHT activ conf 46 | HEK293 MP dye -37
Cn1c(=O)c(=O)n(C)c2cc(N3CCOCC3)c(NS(=O)(=O)c3ccc(Br)cc3)cc21	CHT allo act 7.07 (no result: H9c2 TAG inh) | CHT activ conf 52.7 | HEK293 MP dye -43.2
COc1cccc(/C=N/NC(=O)c2ccc(CN3c4cccc5cccc(c45)S3(=O)=O)cc2)c1	none (no result: H9c2 TAG inh)
CC1CN(c2oc(-c3ccccc3Cl)nc2C#N)CC(C)O1 (centres undefined)	none
CCN(Cc1ccccc1)CC(O)COC(c1ccc(OC)cc1)c1ccc(OC)cc1 (centres undefined)	none (no result: H9c2 TAG inh) | CHT activ conf 15 | HEK293 MP dye inactive
NC(=O)NC(CC(=O)NCc1ccc2c(c1)OCO2)c1ccccc1Cl (centres undefined)	none (no result: H9c2 TAG inh)
C/C(=N/NS(=O)(=O)c1ccc(C)cc1)c1c(O)c2ccccc2oc1=O	none
CC1(C(=O)NCc2ccncc2)Cc2c(-c3cccc(C(F)(F)F)c3)ccnc2O1 (centres undefined)	none (no result: CHT allo act, beta cell repl, CHT inh)
CCOC(=O)c1cnc2c(-c3ccccc3OC)c(C)nn2c1C	none
C#CCOC(=O)c1ccccc1C(=O)n1nnc2ccccc21	none (no result: H9c2 TAG inh)
COc1ccccc1CCNC(=O)c1nccnc1C(=O)O	none (no result: H9c2 TAG inh)
O=C(NC1CC1)C1CCN(C2CCN(C(=O)CC3=CCCCC3)CC2)CC1	none
c1ccc(CC2CCN(C3=Nc4cccc5cccc3c45)CC2)cc1	none
COc1ccc(CN2CCC(Oc3ccc(C(=O)N4CCCC4)cc3)CC2)c(F)c1	none
Cc1c(OCc2ccc(C(=O)O)o2)ccc2c3c(c(=O)oc12)CCC3	none (no result: H9c2 TAG inh) | CHT activ conf 39 | HEK293 MP dye -25
O=[N+]([O-])c1ccc(Nc2ccc(F)cc2)cc1	none (no result: H9c2 TAG inh)
C=CCn1c(SCC(=O)c2c(N)n(CCC)c(=O)n(C)c2=O)nnc1-c1ccncc1	none
O=c1oc2ccccc2c(N2CCC(c3ccccc3)CC2)c1[N+](=O)[O-]	none | CHT activ conf inactive | HEK293 MP dye inactive
COc1ccc2c(c1)N1CCN=C1N2C	CHT allo act 8.9 | CHT activ conf 65 | HEK293 MP dye -65
CC1(C)OC2C(O1)[C@@H](CO)O[C@H]2n1cnc2c(N)ncnc21 (some centres undefined)	none
CCOc1ccc(-c2nnc(-c3cccnc3)o2)cc1OCC	none | CHT activ conf 32 | HEK293 MP dye -27
CC(=O)N1CCN(c2ccccc2NC(=O)COc2cc(C)ccc2C(C)C)CC1	CHT allo act 10 (no result: H9c2 TAG inh) | CHT activ conf 44 | HEK293 MP dye inactive
C[C@H](CO)N1C[C@H](C)[C@@H](CN(C)Cc2ccc3cccnc3c2)OCc2cnnn2CCCC1=O	none (no result: CHT allo act, beta cell repl, CHT inh)
Cc1ccccc1-c1cnc(C(O)c2ccc(F)c(F)c2)[nH]1 (centres undefined)	none (no result: CHT allo act, beta cell repl, CHT inh)
C=C(C)[C@@H]1CC=C(CN2CCC(CCOC)(C(=O)OCC)CC2)CC1	none
CCCc1nc2ccccc2c(C(=O)OC(C)C(=O)NCc2ccc3c(c2)OCO3)c1CC (centres undefined)	CHT allo act 7.71 (no result: H9c2 TAG inh) | CHT activ conf 35.8 | HEK293 MP dye inactive
CC(C)(C)c1cc(NCCCn2ccnc2)n2ncc(-c3ccccc3)c2n1	none
COC1=C(Nc2ccccc2)C(=O)c2ccccc2C1=O	none (no result: H9c2 TAG inh) | CHT activ conf 34.7 | HEK293 MP dye -57.5
Cc1ccc(C(C)C)c(OCC(=O)Nc2ccc(N3CCOCC3)cc2N2CCOCC2)c1	none (no result: CHT allo act, CHT inh)
COc1ccccc1C1CC(c2ccc(Cl)cc2)Nc2ncnn21 (centres undefined)	none | CHT activ conf 30 | HEK293 MP dye inactive
Cc1cc(=O)oc2c(C)c(OCC(=O)NC3CC(C)(C)NC(C)(C)C3)ccc12	CHT allo act 8.16 (no result: H9c2 TAG inh) | CHT activ conf 46.8 | HEK293 MP dye -54.2
O=C(NCc1ccncc1)c1cc(F)c(F)cc1Cl	none
CCc1ccc(Nc2n[n+](-c3ccccc3)c(-c3ccc(OCc4ccccc4)cc3)s2)cc1	CHT allo act 17.5 | CHT activ conf inactive | HEK293 MP dye inactive
COc1cccc(NC(=S)N/N=C2/CCCCc3ccccc32)c1	none (no result: CHT allo act, beta cell repl, CHT inh)
Cc1ccc(S(=O)(=O)CC(=O)c2cc(C)c(O)c(C)c2)cc1	none (no result: H9c2 TAG inh)
CCOC(=O)C(C)Oc1cccc2c(=O)n(CC(=O)Nc3ccc(OC)cc3)ccc12 (centres undefined)	none (no result: CHT allo act, beta cell repl, CHT inh)
CCOC(=O)c1cnc2ccc(Cl)cc2c1NCCN(C)C	none | CHT activ conf 27 | HEK293 MP dye -39
CN(C)c1ccc(NC(=O)COC(=O)Cn2nnc3ccccc32)cc1	none (no result: H9c2 TAG inh)
CCCCn1c(N)c(N(CCC(C)C)C(=O)C2CCCN(C(=O)c3ccc(Cl)cc3)C2)c(=O)[nH]c1=O (centres undefined)	CHT allo act 8.8 | CHT activ conf 12 | HEK293 MP dye inactive
COc1c2c(cc3ccc(=O)oc13)CCO2	none (no result: H9c2 TAG inh)
O=C(O)C1NCCc2ccccc21 (centres undefined)	none (no result: H9c2 TAG inh) | CHT activ conf inactive | HEK293 MP dye inactive
COc1ccc(C2=NOC(C)(c3nnc(Cc4ccccc4)o3)C2)cc1 (centres undefined)	none
CC1(C)C(=O)Nc2ccccc2N1C(=O)COC(=O)c1ccc(Cl)c(S(=O)(=O)NCc2ccccc2)c1	none | CHT activ conf 12 | HEK293 MP dye inactive
Cn1c(=O)n(C)c2cc(/C=N/n3cnnc3)ccc21	CHT allo act 8.7 | CHT activ conf 70 | HEK293 MP dye -69
COc1cc(C2C3=C(COC3=O)OC(C)(C)Oc3cc4c(cc32)OCO4)cc(OC)c1OC (centres undefined)	none (no result: CHT allo act, beta cell repl, CHT inh)
O=C(CSC1=NCCN1)Nc1cccc([N+](=O)[O-])c1	CHT allo act 6.7 | CHT activ conf 51 | HEK293 MP dye -45
COc1cc(C(=O)NCCOc2cc(C)cc(C)c2)cc(OC)c1OC	none (no result: H9c2 TAG inh)
Cc1ccc2c(c1)sc1nc(=O)ccn12	none (no result: H9c2 TAG inh) | CHT activ conf 40 | HEK293 MP dye -38
Cc1ccc(-c2c[n+](Cc3ccc(Cl)c(Cl)c3)c3n2CCC3)cc1	CHT allo act 7 (no result: H9c2 TAG inh) | CHT activ conf 52 | HEK293 MP dye -30
COc1ccc2c(=O)cc(-c3cccnc3)oc2c1OC	CHT allo act 7.6 (no result: H9c2 TAG inh) | CHT activ conf 79 | HEK293 MP dye -72
CC[C@]12c3[nH]c4ccc(Cl)cc4c3CCN1C(=O)[C@@H](CC(=O)NC/C=C(\C)CCC=C(C)C)C[C@@H]2C(=O)N1CCN(C(=O)C2CC2)CC1	none (no result: CHT allo act, beta cell repl, CHT inh)
